According to PubChem BioAssay AID602392 (National Center for Advancing Translational Sciences (NCATS), 2012):
Several values for one entry are separate records, joined by “and”; a condition that tells them apart may be missing. Identical values can stand only once. Activity calls are given as the source filed them. The call rests on the fitted dose curve.

The compounds below were run against 4'-phosphopantetheinyl transferase Sfp (Bacillus subtilis (strain 168)) (UniProt P39135) (assay: qHTS Assay for Inhibitors of Bacillus subtilis Sfp phosphopantetheinyl transferase (PPTase): Label Free Assay for SAR). Conditions: purified Sfp with carrier protein, gel densitometry, 30 min.
From the text: The covalent attachment of a phosphopantetheinyl (4'-PP) arm to a variety of synthases and other proteins is a key posttranslational protein modification. The 4'-PP is installed on the proteins post-translationally from coenzyme A (CoA) on a conserved serine residue by action of phosphopantetheinyl transferase (PPTase) enzymes. Phosphopantetheinylation is essential for synthase activity, and removal of the PPTase gene precludes natural product synthesis in microorganisms, or in the case of fatty acid biosynthesis, renders the organism unviable. PPTase enzymes belong to a distinct structural superfamily. Within bacteria, these enzymes are grouped into two classes based upon primary structure, the AcpS-Type and Sfp-Type PPTases.
Sfp-type PPTases, corresponding to an activator of surfactin production in Bacillus subtilis, are responsible for modifying type I polyketide and nonribosomal peptide synthases of prokaryotes. Sfp-type PPTases are responsible for the activation of a variety of pathogen-associated virulence factors. Among these compounds are toxins such as mycolactone from Mycobacterium ulcerans, siderophores such as vibriobactin from Vibrio cholerae or mycobactin from Mycobacterium tuberculosis, as well as the mycolic acids which form the waxy cell wall of Mycobacteria. The biosyntheses of these natural products are considered attractive targets for drug design.
In search of small molecule Sfp-PPTase inhibitors, a fluorescence quenching assay was developed for detection of Bacillus subtilis Sfp-PPTase enzymatic activity in a miniaturized high-throughput format. The consensus ybbr acceptor peptide […] was N-terminally labeled with Black Hole Quencher-2 (BHQ-2) and used in combination with rhodamine-labeled coenzyme A as a co-substrate.
This project seeks to identify inhibitors of Sfp phosphopantetheinyl transferase. The primary and secondary screens both utilized a rhodamine-modified CoA substrate. This experiment sought to confirm compound activity in a biochemical assay using the natural nucleotide substrate in conjunction with a whole-protein acceptor. We employed polyacrylamide gel electrophoresis in the presence of modest urea concentrations to achieve a conformationally sensitive separation of the apo- and holo- states of the acyl carrier protein (ACP) from E. coli [Rock, 1981, Cronan 1982]. Under conditions of limiting Sfp concentrations, quantitative determinations of enzyme activity can be made from images of the gels after treatment with an appropriately sensitive protein stain.
NIH Chemical Genomics Center [NCGC]
NIH Molecular Libraries Probe Centers Network [MLPCN]
Assay Submitter (PI): Michale Burkart, University of California, San Diego
Preparation of apo-ACP substrate.
A derivative of the AcpP locus from E. coli K12 containing a C-terminal fusion to a hexahistidine tag is expressed and purified from E.coli BL21(DE3) following standard procedures, (27) providing a mixture of the apo- and holo- forms of ACP in a ratio 3:2; as judged by UREA-PAGE. The resulting mixture (10 mg/ml) is reduced overnight in PBS buffer containing 10 mM DTT, and excess reducing agent removed by passage over a PD6 desalting column (Bio-Rad Laboratories, Hercules, CA). The sample is immediately pooled with an equal volume of activated thiol sepharose 4B (cat #17-0640-01, GE Healthcare, Piscataway, NJ) prepared according to the manufacturers recommendations; and the slurry agitated gently overnight at 4 deg C. The slurry was decanted into a disposable chromatography column and washed with 3 volumes of PBS. The filtrate and washes were pooled, concentrated, and the process iterated once to provide a solution of ACP that was >98% apo-form as judged by conformationally sensitive UREA-PAGE.
Label-free gel assay for phosphopantetheinylation.
Test compound (0.5 ul) dissolved in DMSO was added to 1.33 X enzyme solution (15 ul) containing 66 nM Sfp, 66 mM HEPES*Na pH 7.6, 13.3 mM MgCl2, 0.0133% NP40, and 1.33 mg/ml BSA. […]

SMILES	Potency	outcome
O=C(Nc1nnc(COc2ccc(Cl)cc2)s1)c1ccco1	9.26 µM (active)	
O=C(Nc1nnc(COc2ccc(Cl)cc2)s1)c1cccs1	250 µM (active)	
CCc1c(C)sc(NC(=O)C2CCCCC2C(=O)O)c1C(N)=O (configuration not stated)		inactive
Cc1ccnc(NC(=S)N2CCN(c3cccc(C(F)(F)F)c3)CC2)c1	83.3 µM (active) and 3.09 µM (active)	
C(=C1\Nn2c(COc3ccccc3)nnc2S1)/c1ccccc1	27.8 µM (active)	
CC(C)(C)Cc1nnc(NC(=O)CSc2ccccc2)s1		inactive
CCOC(=O)c1c(-c2ccc(C)o2)csc1NC(=O)CSc1nnnn1-c1ccccc1	27.8 µM (active)	
COc1ccc(N2CCN(C(=S)Nc3cc(C)ccn3)CC2)cc1	83.3 µM (active)	
CN(C)c1ccc(C(=S)N2CCN(Cc3ccccc3)CC2)cc1	27.8 µM (active)	
CCOC(=O)c1cc(-c2ccccc2)sc1NC(=O)c1ccc(OC)cc1		inactive
Cc1ccnc(NC(=S)N2CCN(c3ccc(Br)cc3)CC2)c1	83.3 µM (active)	
S=C(Nc1ccccn1)c1ccccn1		inactive
